Measurements: PubChem BioAssay
Activity calls are given as the source filed them. Cut-off read from the data, not from the text of the source, unless noted: active = inhibition above about 80%; inactive = the rest.

What was measured:
[1] = galactose survival enhancers in mitochondrial complex I cybrids – cell-based, galactose medium, ATP luminescence, primary screen (AID 1645843;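 active = z-score of at least 1.8 in each of two replicates, scored against plate mean and spread of sample wells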;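 note: positive z means more ATP and so rescue of galactose-driven cybrid death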); settings: complex I mutant cybrid cells, 72 h, stronger effect = higher value
[2] = growth inhibition, single agent or in combination, cell-based, chromothripsis tumors, cisplatin or BGB combos (AID 1671449); settings: LFS_MB_P medulloblastoma cells;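 note: cells exposed for 96 hours; 0% = vehicle DMSO and 100% = killing by high DMSO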
[3] = growth inhibition, single agent and combos, cell-based, chromothripsis tumors, cisplatin or BGB combos (AID 1671450); settings: HDN33 neuroblastoma cells, stronger effect = higher value;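 note: cells exposed to compound for four days; 0% = vehicle DMSO and 100% = cell killing by high DMSO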
[4] = growth inhibition, single agents and combos, ICB984, cell-based, cisplatin or BGB combos, synergistic combos for chromothripsis tumors (AID 1671451; call rule not given here;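 note: cells exposed for 96 hours before readout; 0% = vehicle DMSO and 100% = killing by high DMSO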); settings: ICB984 medulloblastoma cells, drug combinations, stronger effect = higher value
[5] = growth inhibition, single agents and combos, LFS_MB_1R, cell-based, cisplatin or BGB combos, synergistic combos for chromothripsis tumors (AID 1671452); settings: LFS_MB_1R medulloblastoma cells, stronger effect = higher value;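 note: cells exposed for 96 hours before readout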
[6] = growth inhibition, single agents and combos, HTB85, cell-based, BGB or cisplatin IC20 combos, synergistic combos for chromothripsis tumors (AID 1671453); settings: HTB85 osteosarcoma cells, drug combinations, stronger effect = higher value;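 note: cells exposed for 96 hours before readout; 0% = vehicle DMSO and 100% = high DMSO killing control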
[7] = growth inhibition, single agents and combos, CRL2098, cell-based, BGB or cisplatin IC20 combos, synergistic combos for chromothripsis tumors (AID 1671454); settings: CRL2098 osteosarcoma cells, drug combinations, stronger effect = higher value;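 note: cells exposed for 96 h before readout; 0% = vehicle DMSO and 100% = killing by high DMSO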
[8] = growth inhibition, single agents and combos, HD-MB03, cell-based, BGB or cisplatin IC20 combos, synergistic combos for chromothripsis tumors (AID 1671455; in the data active = inhibition above about 83%;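 note: 0% = vehicle DMSO and 100% = high DMSO as cytotoxic control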); settings: HD-MB03 medulloblastoma cells, stronger effect = higher value
[9] = growth inhibition, single agents and combos, UWB1.289, cell-based, BGB or cisplatin combos, synergistic combos for chromothripsis tumors (AID 1671456); settings: UWB1.289 ovarian carcinoma cells, stronger effect = higher value;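 note: cells exposed to compound for four days; 0% = vehicle DMSO and 100% = killing by high DMSO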
[10] = growth inhibition, single agents and combos, LFS_MB_2R, cell-based, cisplatin combos, synergistic combos for chromothripsis tumors (AID 1671457); settings: LFS_MB_2R medulloblastoma cells, stronger effect = higher value;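 note: cells exposed to compound for four days before readout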
[11] = growth inhibition, MDA-MB-436, cell-based, BGB or cisplatin combos, synergistic combos for chromothripsis tumors (AID 1671458; call rule not given here;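 note: cells exposed for 96 hours; 0% = vehicle DMSO and 100% = killing by high DMSO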); settings: MDA-MB-436 breast carcinoma growth inhibition, drug combinations, stronger effect = higher value
[12] = UWB1.289_BRCA1 ovarian cancer growth, cell-based, BGB or cisplatin combinations (AID 1671459); settings: UWB1.289 BRCA1 ovarian carcinoma, drug combinations, stronger effect = higher value
[13] = drug combination toxicity in non-malignant astrocytes – cell-based, BGB or cisplatin IC20 combos, cytotoxicity control for chromothriptic childhood tumor combination screen (AID 1671460); settings: Human astrocytes, viability inhibition, drug combinations, at 0.5 µM, stronger effect = higher value;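 note: cells exposed to compounds for 96 hours before viability readout; 0% = vehicle and 100% = killing control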
[14] = BT084 cell growth, single and combined drugs, ICGC_MB145, cisplatin and BGB IC40 combos (AID 1671461); settings: BT084 medulloblastoma cells, drug combinations, stronger effect = higher value;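 note: cells exposed to drugs for 96 hours; 0% = vehicle DMSO and 100% = high DMSO full killing control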
[15] = RCMB18 cell growth, single agent and combined, cisplatin and BGB IC40 combos (AID 1671462); settings: RCMB18 medulloblastoma cells, stronger effect = higher value;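 note: cells exposed to compound for four days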
[16] = CRL1545 cell growth, single agent and combined, cisplatin and BGB IC20 combos (AID 1671464); settings: CRL1545 osteosarcoma cells, stronger effect = higher value;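 note: cells exposed to compound for 96 hours before readout; 0% = vehicle DMSO and 100% = high DMSO killing control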
[17] = measured here: combination with BGB IC40, at 0.05 µM
[18] = measured here: with BGB IC20 combination, at 0.5 µM
[19] = measured here: with cisplatin IC20 combination, at 0.5 µM
[20] = measured here: combination with cisplatin, at 0.5 µM
[21] = measured here: combination with cisplatin, at 5 µM

## CC(CCN1CCC(Cn2cc(CCO)nn2)CC1)CC(C)(C)C (stereo unspecified)
[1]
  z-score: -0.27 (inactive)

## Cc1ccc(NC(=O)c2csc(Cc3ccccc3)n2)cn1
[1]
  z-score: -1.08 (inactive)

## Cn1cc(C(=O)N2CCc3[nH]nc(-c4ccccc4F)c3C2)c2ccccc21
[1]
  z-score: -0.945 (inactive)

## COc1ccc(-c2nc(-c3cc(C(F)(F)F)cc(C(F)(F)F)c3)n(Cc3ccc(C(N)=O)cc3)c2-c2ccc(OC)cc2)cc1
[2]; at 0.5 µM, stronger effect = higher value
  inhibition: -25% (inactive)
[2]; measured here: combination with BGB IC20, at 0.005 µM
  inhibition: -26.9%
[2]; measured here: combination with BGB IC40, at 0.005 µM
  inhibition: -58.7%
[2]; [17]
  inhibition: -38.9%
[2]; measured here: combination with cisplatin, at 0.5 µM, stronger effect = higher value
  inhibition: -39.3%
[2]; measured here: combination with cisplatin, at 5 µM, stronger effect = higher value
  inhibition: -39.4%
[3]; BGB combo, at 5 µM
  inhibition: -37.8%
[3]; at 0.5 µM
  inhibition: 0.84% (inactive)
[3]; cisplatin combo, at 5 µM
  inhibition: -22.8%
[3]; [18]
  inhibition: 36.9%
[3]; [19]
  inhibition: -4.78%
[3]; single agent, at 5 µM
  inhibition: -31.8%
[4]; BGB IC20 combo, at 0.005 µM
  inhibition: -2.07%
[4]; BGB IC40 combo, at 0.005 µM
  inhibition: -30.8%
[4]; BGB IC40 combo, at 0.05 µM
  inhibition: -25.1%
[4]; at 0.5 µM
  inhibition: -9.24% (inactive)
[4]; cisplatin combo, at 0.05 µM
  inhibition: -31.6%
[4]; cisplatin combo, at 0.5 µM
  inhibition: -14.1%
[4]; cisplatin combo, at 5 µM
  inhibition: -32.9%
[4]; measured here: 5 uM single agent, at 5 µM
  inhibition: -2.84%
[5]; at 0.5 µM
  inhibition: -33.2% (inactive)
[5]; [17]
  inhibition: -28.8%
[5]; [20]
  inhibition: -57.5%
[5]; [21]
  inhibition: -46.5%
[6]; at 0.5 µM
  inhibition: -24.2% (inactive)
[6]; measured here: with BGB IC20, at 0.5 µM
  inhibition: -10.5%
[6]; measured here: with BGB IC20, at 5 µM
  inhibition: -7.08%
[6]; measured here: with cisplatin IC20, at 0.5 µM
  inhibition: -32.4%
[6]; measured here: with cisplatin IC20, at 5 µM
  inhibition: -14.9%
[6]; single agent, at 5 µM
  inhibition: 13.9%
[7]; at 0.5 µM
  inhibition: -66.2% (inactive)
[7]; measured here: combination with BGB at IC20, at 0.5 µM
  inhibition: -72.7%
[7]; measured here: combination with cisplatin at IC20, at 0.5 µM
  inhibition: -56.3%
[8]; at 0.5 µM
  inhibition: -5.54% (inactive)
[8]; measured here: combo with BGB at IC20, at 0.5 µM
  inhibition: -5.38%
[8]; measured here: combo with cisplatin at IC20, at 0.5 µM
  inhibition: 0.332%
[9]; at 0.5 µM
  inhibition: -10.7% (inactive)
[9]; measured here: inhibition with BGB combination, at 0.05 µM
  inhibition: -23.7%
[9]; measured here: inhibition with cisplatin combination, at 0.05 µM
  inhibition: -19.3%
[10]; at 0.5 µM
  inhibition: -16.7% (inactive)
[10]; [20]
  inhibition: -7.64%
[10]; [21]
  inhibition: -13.3%
[11]; at 0.5 µM
  inhibition: -7.79% (inactive)
[11]; measured here: BGB combination, at 0.5 µM
  inhibition: -10.8%
[11]; measured here: BGB combination, at 5 µM
  inhibition: -8.02%
[11]; measured here: cisplatin combination, at 0.5 µM
  inhibition: -12.9%
[11]; measured here: cisplatin combination, at 5 µM
  inhibition: -13.3%
[12]; BGB combination, concentration series, at 5 µM
  inhibition: 4.42%
[12]; at 0.5 µM
  inhibition: -9.42% (inactive)
[12]; cisplatin combination, concentration series, at 5 µM
  inhibition: 7.4%
[13]
  inhibition: 5.71% (inactive)
[13]; measured here: combo with BGB IC20
  inhibition: 1.56%
[13]; measured here: combo with cisplatin IC20
  inhibition: 6.54%
[14]; at 0.5 µM
  inhibition: -7.83% (inactive)
[14]; cisplatin combination, at 0.5 µM
  inhibition: -5.41%
[14]; cisplatin combination, at 5 µM
  inhibition: -208%
[14]; measured here: BGB IC40 combination 0.05 uM, at 0.05 µM
  inhibition: -36.9%
[14]; single agent, at 5 µM
  inhibition: -5.53%
[15]; at 0.5 µM
  inhibition: -23% (inactive)
[15]; cisplatin combo, at 5 µM
  inhibition: -55.8%
[15]; measured here: BGB IC40 combination, at 0.05 µM
  inhibition: -13.9%
[15]; [20]
  inhibition: -29.4%
[15]; single agent, at 5 µM
  inhibition: -12.6%
[16]; at 0.5 µM
  inhibition: 21.1% (inactive)
[16]; [18]
  inhibition: -22.6%
[16]; [19]
  inhibition: 42.1%
[16]; single agent, at 0.05 µM
  inhibition: -21.9%
[16]; single agent, at 5 µM
  inhibition: -24.7%
